# The list is not random: actives were taken first. Their share in the collection is about 2.2%.
# FAS TE block: blocks the thioesterase domain of human fatty acid synthase | AID 602261 | hit rate 0.67% among 360,000 | inhibition, % at 15 µM | recombinant FAS-TE, OMFH fluorogenic substrate, fluorescence endpoint;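 active means compounds whose normalised, plate-corrected inhibition of enzyme fluorescence in the single-dose primary screen is 50% or more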;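 further: 0% = DMSO with enzyme and 100% = substrate without enzyme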
# PLCg1 inh: PLC-gamma1 (human) inhibition, primary screen. purified PLC-gamma1, fluorogenic substrate, fluorescence. hit rate 0.84% among 370,000. inhibition, % at 12.2 µM. P19174
# Target sequence (P19174 whole entry, looked up): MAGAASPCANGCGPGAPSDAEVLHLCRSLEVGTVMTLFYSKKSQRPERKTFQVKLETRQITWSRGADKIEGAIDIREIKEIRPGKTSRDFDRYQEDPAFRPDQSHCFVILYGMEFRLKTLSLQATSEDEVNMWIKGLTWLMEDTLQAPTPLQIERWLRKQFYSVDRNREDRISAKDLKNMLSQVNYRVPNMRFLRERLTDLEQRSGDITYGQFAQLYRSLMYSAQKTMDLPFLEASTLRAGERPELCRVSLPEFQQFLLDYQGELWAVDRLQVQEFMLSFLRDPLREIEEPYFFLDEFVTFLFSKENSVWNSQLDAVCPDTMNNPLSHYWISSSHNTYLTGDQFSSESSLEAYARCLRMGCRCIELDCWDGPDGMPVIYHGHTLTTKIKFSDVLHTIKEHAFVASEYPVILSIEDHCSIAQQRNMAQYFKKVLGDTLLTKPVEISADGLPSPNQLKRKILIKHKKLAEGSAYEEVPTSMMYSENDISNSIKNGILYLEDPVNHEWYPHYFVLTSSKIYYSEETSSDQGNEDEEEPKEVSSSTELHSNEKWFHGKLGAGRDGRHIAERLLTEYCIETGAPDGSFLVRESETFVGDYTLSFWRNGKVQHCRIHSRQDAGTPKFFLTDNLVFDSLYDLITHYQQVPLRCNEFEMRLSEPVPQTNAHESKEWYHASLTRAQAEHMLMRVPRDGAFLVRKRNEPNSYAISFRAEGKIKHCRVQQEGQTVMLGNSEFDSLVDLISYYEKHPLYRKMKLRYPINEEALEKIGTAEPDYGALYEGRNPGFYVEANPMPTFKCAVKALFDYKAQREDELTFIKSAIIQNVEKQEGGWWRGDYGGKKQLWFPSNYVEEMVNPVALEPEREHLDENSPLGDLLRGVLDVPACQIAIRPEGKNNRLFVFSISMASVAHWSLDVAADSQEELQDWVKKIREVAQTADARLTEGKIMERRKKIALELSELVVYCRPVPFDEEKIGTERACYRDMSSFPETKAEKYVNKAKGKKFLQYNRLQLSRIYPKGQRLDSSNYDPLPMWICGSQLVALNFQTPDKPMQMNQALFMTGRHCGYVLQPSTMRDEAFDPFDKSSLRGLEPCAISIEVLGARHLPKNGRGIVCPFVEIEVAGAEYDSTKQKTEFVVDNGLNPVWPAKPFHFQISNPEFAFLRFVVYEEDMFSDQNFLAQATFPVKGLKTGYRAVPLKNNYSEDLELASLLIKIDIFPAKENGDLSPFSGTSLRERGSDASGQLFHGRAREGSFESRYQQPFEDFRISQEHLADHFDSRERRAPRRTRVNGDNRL
# H9c2 protect: protects H9c2 cardiomyocytes from peroxide injury. H2O2 injury protection, ATPLite, 2 h. protection from H2O2 cell death, % at 20 µM. hit rate 0.63% among 360,000;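 active means compounds giving at least 50% protection of heart cells from peroxide-induced death in the single-dose screen, raw or plate-pattern-corrected value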;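 further: 0% = DMSO wells with peroxide and 100% = DMSO wells without peroxide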
# PLCb3 inh: inhibitors of human phospholipase C beta3 | AID 720704 | Purified PLC-beta3, fluorogenic substrate, fluorescence | inhibition, % at 12.2 µM | Q01970 | hit rate 0.18% among 370,000; in the data active means inhibition above about 11%;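 further: 0% = median of compound wells on plate and 100% = full blocker control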
# FAS-TE inh conf: FAS thioesterase (human) inhibition, confirmation; shares compounds with FAS TE block; hit rate 45% among 2,300; recombinant FAS-TE, OMFH fluorogenic substrate, fluorescence; inhibition, % at 15 µM;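 active means compounds inhibiting the enzyme by at least 50% at 15 µM in any one of the replicates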;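 further: 0% = enzyme with DMSO only and 100% = wells lacking enzyme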
# PLCgamma1 ctr: inhibits human PLC-gamma1 in PLC-beta3 counter-screen; shares compounds with PLCg1 inh; purified PLC-gamma1, fluorogenic substrate, fluorescence; inhibition, % at 12.3 µM; hit rate 3.1% among 3,300; AID 743258
# PLCb3 confirm: confirmation of human PLC-beta3 inhibitors | shares compounds with PLCg1 inh | purified PLC-beta3, fluorogenic substrate fluorescence | inhibition, % at 12.3 µM | hit rate 1% among 3,300 | AID 743261; in the data active means inhibition above about 11%
# Starred values were filed as active, the others as inactive; · = no result given. Unless noted, no stated cut-off is given here; in the data, active means inhibition above about 9.5%; inactive means the rest.
SMILES,FAS TE block,PLCg1 inh,H9c2 protect,PLCb3 inh,FAS-TE inh conf,others
COc1ccc2nc(-c3ccc(CN4CCC(n5nnc6ccccc65)CC4)cc3)c(-c3ccccc3)nc2c1,·,-40,·,-58,·,
O=C(c1cccs1)C1CN2CCC1CC2 (centres undefined),-4,10*,-8,3,·,PLCgamma1 ctr=-4;PLCb3 confirm=-1
O=C1C=CC(=O)C2C1C1(Cl)C(Cl)=C(Cl)C2(Cl)C1(Cl)Cl (centres undefined),60*,7,-13,0,57*,
CCN1CCN(Cc2ccc(OC(F)(F)F)cc2)CC1,-5,1,5,-4,·,
N/C(=N\[N+](=O)[O-])NCCCC(NC(=O)CNC(=O)c1ccccc1)C(=O)O (centres undefined),-9,2,13,3,·,
C=CC1CN2CCC1CC2[C@@H](OC(=O)c1ccc(OC)cc1)c1ccnc2ccccc12 (some centres undefined),0,3,-4,4,·,
NP(=O)(Oc1ccccc1Cl)Oc1ccccc1Cl,75*,2,0,-1,85*,
O=c1[nH]c2ccccc2n1C1CCN(Cc2ccc(-c3nc4ccccc4nc3-c3ccccc3)cc2)CC1,61*,-23,·,-40,3,
CC(C)C(NC(=O)OCc1ccccc1)P(=O)(Oc1ccccc1)Oc1ccccc1 (centres undefined),·,0,·,-2,·,
COc1ccc([N+](=O)[O-])cc1N=Cc1c(O)n(CCc2ccccc2)c(=O)n(C(C)C)c1=O,72*,0,10,0,-3,
COc1cccc(C(c2nnnn2-c2c(C)cccc2C)N2CCC(n3c(=O)[nH]c4ccccc43)CC2)c1OC (centres undefined),82*,0,-5,0,4,
CN1CCc2nc(SCc3ccccc3Br)c(C#N)cc2C1,54*,-44,18,-60,45*,
CCC(c1nnnn1-c1ccc(OC)cc1)N1CCC(n2c(=O)[nH]c3ccccc32)CC1 (centres undefined),-3,3,12,5,·,
Cc1cccc(C)c1-n1nnnc1C(CCc1ccccc1)N1CCC(n2c(=O)[nH]c3ccccc32)CC1 (centres undefined),54*,0,-13,3,12,
Cc1ccc2nc(-c3ccc(CN4CCC(n5c(=O)[nH]c6ccccc65)CC4)cc3)c(-c3ccccc3)nc2c1,72*,-6,·,-9,12,
COP(=O)(C(=O)Nc1ccccc1)C(CC(C)C)NC(=O)OCc1ccccc1 (centres undefined),·,2,·,2,·,
CC(C)NC1(c2ccccc2)CCCCC1,·,3,·,1,·,
CN1CC(C(=O)c2cccs2)C(c2ccc(Cl)cc2)C1 (centres undefined),-3,2,1,4,·,
COc1ccccc1-n1c(-c2ccoc2)nc2ccccc2c1=O,-3,8,6,11*,·,PLCgamma1 ctr=-3;PLCb3 confirm=-7
COc1ccc2nc(-c3ccc(CN4CCC(n5c(=O)[nH]c6ccccc65)CC4)cc3)c(-c3ccccc3)nc2c1,76*,-47,·,-64,11,
COc1ccc2c3c([nH]c2c1)[C@H](C=C(C)C)N1C(=O)[C@@H]2CCCN2C(=O)[C@@H]1C3,·,-17,·,-27,·,
O=S(=O)(c1cc(Cl)cc(Cl)c1)N1Cc2cc(-c3ccccc3)ccc2-n2nncc2C1,86*,0,2,0,10,
O=Cc1cn(Cc2cccc([N+](=O)[O-])c2)c2ccccc12,55*,-4,-2,-2,59*,
Cc1ccc2c(c1)cc1c(=O)n(CC(=O)N3CCC4(CC3)OCCO4)nc(C)n12,1,-10,0,-19,·,
COC(=O)C1=C(c2cccc3c2S(=O)(=O)c2ccccc2-3)C[C@@H]2CC[C@H]1N2C(=O)N1CCc2cc(OC)c(OC)cc2C1,68*,-2,23,-6,31,
SMILES,FAS TE block,PLCg1 inh,H9c2 protect,PLCb3 inh,FAS-TE inh conf,others
Cc1ccc2nc(-c3ccc(CN4CCC(n5nnc6ccccc65)CC4)cc3)c(-c3ccccc3)nc2c1,·,-61,·,-76,·,
O=c1[nH]c2ccccc2n1C1CCN(C(CCc2ccccc2)c2nnnn2-c2ccc3c(c2)OCCO3)CC1 (centres undefined),89*,-2,17,-3,17,
C=CCn1c(=O)c(C=Nc2c(OC)cccc2[N+](=O)[O-])c(O)n(CCCC)c1=O,70*,-3,10,1,20,
COP(=O)(OC)OC=C(Cl)Cl,·,1,·,-7,·,
Cc1cccc2nc(-c3ccccc3)c(-c3ccc(CN4CCC(n5c(=O)[nH]c6cc(Cl)ccc65)CC4)cc3)nc12,·,-17,·,-25,·,
Cc1noc(C)c1COc1ccc(C(=O)NCC2(N(C)C)CCCCC2)cc1,-8,0,8,1,·,
c1cc2c(cc1-c1ccc3c(c1)OCO3)CNCc1cnnn1-2,-7,-53,10,-76,·,
CCC1(c2ccc(C)cc2)C(=O)NC(=S)NC1=O,5,5,5,5,·,
O=c1[nH]c2ccccc2n1C1CCN(Cc2ccc(-c3nc4ccc(F)cc4nc3-c3ccccc3)cc2)CC1,63*,-3,·,-6,10,
O=c1c2ccccc2nc(-c2ccoc2)n1-c1ccccc1Cl,0,3,13,2,·,
N#Cc1ccc2nc(-c3ccc(CN4CCC(n5c(=O)[nH]c6cc(Cl)ccc65)CC4)cc3)c(-c3ccccc3)nc2c1,·,-17,·,-10,·,
Cn1cc(C=C(C#N)C#N)c2ccccc21,63*,1,1,-4,-20,
COc1ccc(C(c2nnnn2-c2ccc3c(c2)OCCO3)N2CCC(n3c(=O)[nH]c4ccccc43)CC2)cc1 (centres undefined),54*,1,37,2,15,
O=C1CN=C(c2cccs2)c2c(sc3c2CCCC3)N1,0,1,3,-5,·,
Cc1cccc(Cn2cc(C=O)c3ccccc32)c1,12,-2,-14,-5,·,
O=c1[nH]c2ccccc2n1C1CCN(C(c2ccnc3ccccc23)c2nnnn2-c2ccc3c(c2)OCCO3)CC1 (centres undefined),17,0,43,1,·,
COc1ccc(-n2nnnc2C(CCSC)N2CCC(n3c(=O)[nH]c4ccccc43)CC2)cc1 (centres undefined),6,-2,46,2,·,
C[C@H]1CNCCN1c1ccc(N2CC[C@@H](O)C2)c(C#N)c1,·,-23,·,-24,·,
CN(Cc1cccc(-c2cccnc2)c1)C(=O)Oc1ccc([N+](=O)[O-])cc1,51*,4,·,1,25,
COc1ccc(-n2nnnc2C(c2ccccc2OC(F)(F)F)N2CCC3(CC2)C(=O)NCN3c2ccccc2)cc1 (centres undefined),60*,2,-7,-2,31,
COc1ccc(-n2nnnc2C(c2ccccc2OC(F)(F)F)N2CCC(n3c(=O)[nH]c4ccccc43)CC2)cc1 (centres undefined),60*,4,-8,0,2,

# Bioassay records: PubChem BioAssay, several laboratories
